The record followed here is PubChem BioAssay (NCI).

Assay [1] can be described thus: NCI Yeast Anticancer Drug Screen. Data for the rad50 strain (AID 155).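 Further: 0% = growth of vehicle-only cultures of the same strain.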 As to conditions: S. cerevisiae rad50 strain growth inhibition; at 50.0 µM; hits give high values. The gist of the method:
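Relative growth inhibition (compound vs vehicle) was measured in yeast with a defined repair-gene alteration.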

Assay [2] can be described thus: NCI Yeast Anticancer Drug Screen. Data for the mec2-1 strain (AID 157). The conditions noted are these: S. cerevisiae mec2-1 strain, at 50.0 µM, hits give high values. The gist of the method: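 Strain: mec2-1 (DNA repair/cell cycle alteration). Compound exposure, then growth measured; inhibition expressed relative to vehicle.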
Assay [3] is described as follows: NCI Yeast Anticancer Drug Screen. Data for the sgs1 mgt1 strain (AID 161).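 Further: 0% = growth of cultures given vehicle only.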 As to conditions: S. cerevisiae sgs1 mgt1 strain, at 50.0 µM, hits give high values. The gist of the method:
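Test agents were incubated with a DNA-repair-mutant yeast strain. Growth was then read and compared against vehicle-treated controls.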

The nature of assay [4]: NCI Yeast Anticancer Drug Screen. Data for the cln2 rad14 strain (AID 165).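 Further: 0% = growth equal to vehicle treated cultures.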 The conditions noted are these: S. cerevisiae cln2 rad14 strain, at 50.0 µM, hits give high values. In short, it runs like this: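 Compounds are applied to the cln2 rad14 yeast strain, and growth is then compared with that of vehicle-treated cultures to give inhibition.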
Assay [5] is described as follows: NCI Yeast Anticancer Drug Screen. Data for the bub3 strain (AID 167). The conditions noted are these: S. cerevisiae bub3 mutant strain, at 50.0 µM, hits give high values. The gist of the method:
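Screening used yeast with an engineered genetic alteration affecting cell cycle control. Compound-exposed cultures were compared with vehicle cultures, and reduced growth was taken as inhibition.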

Assay [6] can be described thus: NCI Yeast Anticancer Drug Screen. Data for the mlh1 rad18 strain (AID 175). As to conditions: S. cerevisiae mlh1 rad18 strain growth inhibition; at 50.0 µM; hits give high values. The gist of the method:
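Read-out is yeast growth inhibition, calculated against vehicle-only controls. The compound was applied to a strain engineered with DNA damage repair alterations.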

Compounds without any hit were thinned out: in the full panel of roughly 79,000, 15% have a hit. Values without a mark were called inactive. Calls of active or inactive are those of the source. No stated cut-off is given here; in the data, active means growth inhibition above about 70%; inactive means the rest.

Regarding `COc1ccc2c(c1)C1Oc3ccccc3CC1(O)CO2` (stereo unspecified), the growth inhibition is 14.4% in assay [1]; 6.75% in assay [2]; 21.3% in assay [3]; 26.5% in assay [4]; -6.3% in assay [5]; 51.5% in assay [6].

`Cc1ccc([N+](=O)[O-])cc1NC(=O)Nc1cccc(Cl)c1Cl`: the growth inhibition in assay [1] is 3.55%; in assay [2] it was 2.95%; in assay [3] it was 9.8%; in assay [4], 9%; in assay [5], 18.1%; in assay [6], 11.1%.

Consider `CC(=S)NC(=O)Nc1cccc2ccccc12`, for which the growth inhibition in assay [1] was 19.2%; in assay [2], -8.45%; in assay [3], 2.4%; in assay [4], -50.6%; in assay [5], -10.2%; in assay [6] it was 10.8%.

Take `O=C(O)/C=C/c1c2ccc(=O)c(O)c-2oc2c(O)c(O)ccc12`: the growth inhibition was 36.4% in assay [1]; 24.4% in assay [2]; 13.9% in assay [3]; -23.9% in assay [4]; 10.2% in assay [5]; 44.8% in assay [6].

As for `CN1C(=O)N/C(=C\c2ccc(S(=O)(=O)NN)cc2)C1=O`, the growth inhibition in assay [1] was 4.05%; in assay [2], 9.6%; in assay [3] it was 24.7%; in assay [4] it was 11.7%; in assay [5] it was -18.8%; in assay [6] it was 39.2%.

On to `NC(N)=N/N=C/c1c(Cl)nc2n1CCS2`, for which the growth inhibition in assay [1] is -7.35%; in assay [2], -32.2%; in assay [3], -9.5%; in assay [4], 3.5%; in assay [5], 22.4%; in assay [6], -6.8%.

Consider `COc1cccc(C2c3cc4c(cc3OC(C)(N3CCCC3)C2C)OCO4)c1OC` (stereo unspecified), for which the growth inhibition was -4% in assay [1]; -4.7% in assay [2]; -4.8% in assay [3]; -4.25% in assay [4]; -13.5% in assay [5]; 12.1% in assay [6].

Consider `c1ccc(-c2coc(-c3ccccc3)c2)cc1`, for which the growth inhibition in assay [1] was -16.2%; in assay [2], -11.8%; in assay [3], -17.6%; in assay [4], -12.2%; in assay [5] it was -9.35%; in assay [6], -1.9%.

Consider `COc1ccc(N(C)C(=S)c2ccccc2)cc1`, for which the growth inhibition in assay [1] was -49.5%; in assay [2], -11.7%; in assay [3], -15.4%; in assay [4], -37.5%; in assay [5], 0.45%; in assay [6], -10.9%.

For `Cc1c(I)sc(I)c1I`, the growth inhibition is 39.6% in assay [1]; 1.75% in assay [2]; 30.9% in assay [3]; 12.9% in assay [4]; 4.1% in assay [5]; 12.6% in assay [6].

Take `CN(C)C(=S)/N=c1\ssc(=S)n1C1CCCCC1`: the growth inhibition was -22.1% in assay [1]; 2.55% in assay [2]; 6.45% in assay [3]; -49.6% in assay [4]; 25.7% in assay [5]; -11.5% in assay [6].

On to `Cc1[nH]c2ccccc2c1C(CC(=O)O)c1ccccc1` (stereo unspecified), for which the growth inhibition is 13.6% in assay [1]; -1.4% in assay [2]; -12.8% in assay [3]; -4.85% in assay [4]; -4.55% in assay [5]; -4.4% in assay [6].

With `CN(C)CC1CCCC/C1=N/OC(=O)c1ccc(Cl)cc1` (stereo unspecified), the growth inhibition in assay [1] was 0.15%; in assay [2] it was 2.1%; in assay [3], 10.9%; in assay [4], 11.4%; in assay [5], -4.6%; in assay [6], 13.7%.

`[N-]=[N+]=NC(c1ccccc1)S(=O)c1ccccc1` (stereo unspecified): the growth inhibition was 98.1% (active) in assay [1]; 98.5% (active) in assay [2]; 95.8% (active) in assay [3]; 48% in assay [4]; 96.3% (active) in assay [5]; 91% (active) in assay [6].

Consider `O=CNc1ccccc1-c1ccccc1`, for which the growth inhibition in assay [1] was -33.3%; in assay [2], -15%; in assay [3], -18%; in assay [4], -17.1%; in assay [5] it was -0.15%; in assay [6], 2.55%.

With `O.O.O=c1[nH]cc(CO)c(=O)[nH]1.[NH2-].[NH2-].[Pt+2]`, the growth inhibition in assay [1] is 14.1%; in assay [2], -1.15%; in assay [3], 14.5%; in assay [4] it was 16.6%; in assay [5], 0.45%; in assay [6], 4.25%.

Turning to `CN(C)Cc1ccccc1COC(=O)c1ccc(Cl)cc1`, the growth inhibition in assay [1] is 12.8%; in assay [2] it was 11.5%; in assay [3], 15.1%; in assay [4], 9.75%; in assay [5] it was 17.4%; in assay [6], 20.9%.

On to `Cc1cc(S(=O)(=O)Nc2n[nH]c(Nc3ccccc3)n2)c(S)cc1Cl`, for which the growth inhibition in assay [1] was -3.5%; in assay [2], 9%; in assay [3], -13.8%; in assay [4], 9.6%; in assay [5] it was 12.9%; in assay [6] it was 19.6%.

Regarding `C[C@H](CCC(=O)NCCS(=O)(=O)O)[C@H]1CC[C@H]2[C@@H]3CC[C@@H]4C[C@H](O)CC[C@]4(C)[C@H]3CC[C@]12C`, the growth inhibition was 2.9% in assay [1]; -21.1% in assay [2]; 5.65% in assay [3]; -9.3% in assay [4]; -5.55% in assay [5]; 14.8% in assay [6].

For the molecule `COC(=O)c1ccc(C(=O)OC)c2nc3cc(C)c(C)cc3nc12`, the growth inhibition in assay [1] was -0.7%; in assay [2], 20.7%; in assay [3], 0.1%; in assay [4] it was -7.1%; in assay [5], 5.35%; in assay [6], 12%.

In the case of `O=Cc1c2c(cc3c1CC1(C3)Cc3cc4c(c(C=O)c3C1)CCCC4)CCCC2`, the growth inhibition in assay [1] was 5.25%; in assay [2], 11.6%; in assay [3], 4.4%; in assay [4], 25.3%; in assay [5], 17.3%; in assay [6], 25.1%.
